Source: PubChem BioAssay (NMMLSC)
Rows were chosen to be rich in hits. Some 3.5% of all compounds tested hit in one or more screens of this group.
BoNT F protease: BoNT F light chain protease inhibition; Multiplex microsphere protease cleavage assay, flow cytometry; inhibition, % at 10 µM; actives 0.22% (n = 360,000); AID 588497; in the data active = inhibition above about 35%, passing the limit was not always enough; inconclusive = no clear call, values can overlap the other calls; note: plate controls were buffer without enzyme for full effect and enzyme alone for no effect
Anthrax LF prot: inhibitors of Bacillus anthracis lethal factor protease | P15917 | multiplex microsphere protease cleavage assay, LF | inhibition, % at 10 µM | actives 0.12% (n = 360,000); note: plate controls were buffer without enzyme for full effect and enzyme alone for no effect
BoNT A protease: inhibitors of Botulinum neurotoxin A light chain protease. AID 588499. inhibition, % at 10 µM. actives 0.17% (n = 360,000). multiplex microsphere protease substrate cleavage, flow cytometry; note: plate controls were buffer without enzyme for full effect and enzyme alone for no effect
Autofluor counter: counter-screen for toxin protease inhibitors: compound fluorescence; compound autofluorescence counterscreen, microsphere flow cytometry; hits give high values; fluorescence intensity (concentration not given with the values); actives 3.1% (n = 360,000); AID 624483; in the data active = fluorescence intensity above about 16000; inconclusive = no clear call, values can overlap the other calls
An asterisk follows results filed as active; ? = inconclusive; ! = not active in a repeat. Cut-off read from the data, not from the text of the source, unless noted: active = inhibition above about 30%; inconclusive = no clear call, values can overlap the other calls; inactive = below that.

SMILES	BoNT F protease	Anthrax LF prot	BoNT A protease	Autofluor counter
COc1ccc(CNC(=O)CCCn2c(SCC#N)nc3cc4c(cc3c2=O)OCO4)cc1	-0.2	-1.1	2.8	21923*
CC(C)C(NC=C1C(=O)OC(C)(C)OC1=O)C(=O)O (stereo unspecified)	-5.0	-2.0	?	16608*
FC(F)(F)c1cc(Oc2ccccc2)nc(-c2ccccn2)n1	-1.3	0.9	0.4	8937
CN1C(=O)NC(c2ccccc2)C2=C1CN(CCc1ccccc1)C2=O (stereo unspecified)	-1.5	0.0	?	20821*
COC(=O)c1cccc(NC(=O)c2nn(C(C)C)c(=O)c3ccccc23)c1	-3.5	-0.9	?	17352*
COc1ccccc1NC(=O)CN1C(=O)C2(OCCCO2)c2ccccc21	0.9	0.5	1.9	20250*
Cc1sc(-c2ccccn2)nc1OC(=O)c1ccc(F)cc1F	8.8	-1.3	1.9	3596
CC(C)C[C@@H]1COc2cccc(N3CCC[C@H]3CO)c2S(=O)(=O)N1	3.5	-3.6	0.2	4602
COc1ccc(S(=O)(=O)N(C)CC(=O)Nc2cccc(C(C)=O)c2)cc1	-4.4	-7.9	-0.8	5628
N#CC1=C(SCC(=O)NC2CC2)NC(=O)C(C#N)C12CCCCC2 (stereo unspecified)	3.1	0.8	2.3	20178*
COc1ccc(NC(=O)c2sc(=O)n(Cc3ccc(F)c(Cl)c3)c2C)cc1OC	0.2	-6.6	0.3	5481
CC(C)C[C@H]1CN([C@@H](Cc2ccccc2)CN2CCC[C@@H]2CN2C(=O)C(=O)NC[C@@H]2Cc2ccccc2)C(=O)C(=O)N1CCc1ccccc1	-2.4	-2.4	0.2	5373
COCCNc1cc(C)nc2c3c(C)cc(C)nc3nn12	-0.4	-1.1	-0.8	23058*
CCCCCCN1CCN(C2CN(Cc3cn(Cc4cccc(C(F)(F)F)c4)nn3)S(=O)(=O)C2)CC1 (stereo unspecified)	4.2	1.9	0.6	5953
C=CCN1C(=O)/C(=C/c2ccc(-c3ccc(F)cc3)o2)SC1=S	26.1	63.7*	78.6*	3620
Cc1cc(S(=O)(=O)NCC(C)C)ccc1OCC(=O)NCc1ccccn1	-4.5	-2.0	-2.7	21787*
Cc1ccc(N2C(=O)C3C(C2=O)C2C=CC3C23CC3)cc1 (stereo unspecified)	-0.2	-2.7	?	19890*
CCOC(=O)Nc1nc2ccc(Cn3cccc3)cc2[nH]1	-9.8	-8.3	-0.6	4013
Cc1ccccc1NC(=O)CSc1nc(N2CCCCC2)nc(N2CCCCC2)n1	-3.9	-3.4	?	22832*
CC(NC(=O)c1ccc(CS(=O)(=O)c2ccc(Cl)cc2)o1)c1ccc2c(c1)OCCO2 (stereo unspecified)	-2.5	-1.2	-1.0	20032*
CCC(C)(C)NC(=O)C1CCN(c2nc(C)cc(C)n2)CC1	-0.7	-0.7	-1.3	16929*
CCOc1cccc(OCCCCN2CCOCC2)c1	-0.3	0.9	-0.1	2461
C[C@H](N)c1nnc(SCC(=O)N(C)C)o1	-2.4	-0.7	-1.7	20911*
COc1ccc(CNC(=O)CC[C@H]2O[C@@H](n3ccc(=O)[nH]c3=O)[C@H](O)[C@@H]2O)cc1	-4.2	4.5	-1.1	5903
CC1CCN(S(=O)(=O)c2cccc(C(=O)NCc3ccco3)c2)CC1	-3.3	-2.9	-1.1	23763*
SMILES	BoNT F protease	Anthrax LF prot	BoNT A protease	Autofluor counter
CC(=O)c1ccc(NC(=O)c2ccn[nH]2)cc1	-2.7	0.3	-0.9	22226*
Cc1ccccc1-n1nnnc1Sc1nnnn1-c1ccccc1	-7.3	0.8	0.2	3503
Fc1ccccc1CSc1nnc(-c2cccnc2)o1	4.4	-0.3	-0.4	6879
CCCCC(=O)NC(c1ccc([N+](=O)[O-])cc1)c1c(O)ccc2ccccc12 (stereo unspecified)	-7.2	-9.3	-0.7	7077
Cc1ccc(S(=O)(=O)NCCN=C(CN2CCCC2)NS(=O)(=O)c2ccc(C)cc2)cc1	-4.9	-8.0	?	24857*
CCc1nnc(NC(=O)CSc2nnc(-c3ccco3)n2C)s1	0.8	-4.2	0.9	21882*
CC(C)Nc1nc(Nc2ccc(F)cc2)c2sccc2n1	-6.5	-0.9	-0.3	3828
CCn1nnc2cc(C(=O)N3CCC(C(=O)OC)CC3)ccc21	-10.9	3.6	0.3	4292
COc1ccc(CCNS(=O)(=O)c2ccc(OC)cc2)cc1	1.1	-7.8	-0.6	9563
O=C1/C(=C\c2ccc(-c3ccccc3Cl)o2)SC(=S)N1CC1CCCO1 (stereo unspecified)	-46.2	59.1*	189.2*	4106
Cc1ccc(S(=O)(=O)N2CCC(C(=O)N3CCC[C@H]3C(=O)NCc3ccccc3)CC2)cc1	-5.6	-0.1	-4.8	21009*
CCC(=NCCCN1CCOCC1)c1c(O)n(Cc2ccccc2)c(=O)[nH]c1=O	1.8	1.6	1.0	19516*
CCN1CCN(C(=O)c2cc(-c3cccnc3)nc3ccc(Br)cc23)CC1	-0.9	2.2	?	20068*
Cc1cc(C)c(C)c(S(=O)(=O)N2CCN(C(=O)c3cc(=O)[nH]c4ccccc34)CC2)c1C	10.8	-8.9	7.6	20107*
Cc1cc(C)cc(Cn2cc(CN3CC(N4CCSCC4)CS3(=O)=O)nn2)c1 (stereo unspecified)	5.6	-1.5	0.2	4137
CCNC(=O)C1(C)CCCN(C(=O)c2cc(-c3ccccc3)cs2)C1 (stereo unspecified)	3.9	0.8	-0.4	3737
COc1cc(CNCCCN2CCOCC2)cc(Br)c1OCC(=O)N1CCCCC1	12.9	2.8	10.2	18727*
Cc1ccc(S(=O)(=O)Nc2ccc3c(c2)nc2n3CCN(Cc3ccccc3)C2)cc1	-3.8	2.7	6.5	18646*
O=c1cc(O)nc(SCc2ccccc2)n1-c1ccccc1	-3.5	-3.8	-2.2	24058*!
CCC(C)[C@H](NC(=O)Nc1ccc2c(c1)OCCO2)C(=O)O (stereo partly specified)	-0.7	-4.9	-0.2	8933
O=C(c1cc(-c2ccccc2)nc2ccccc12)N1CCC2(CC1)OCCO2	-2.1	-0.2	-1.3	23724*
CCOC(=O)c1sc(=S)n(-c2cc(OC)ccc2OC)c1N	-8.5	-0.1	-0.4	2436
Nc1nnc(SCc2ccc(Cl)cc2)s1	-5.6	-8.2	-0.2	3251
c1ccc(Nc2nc(N3CCCC3)nc(N3CCCC3)n2)cc1	-1.0	-5.2	0.6	20430*
Cc1ccc(NC(=O)CCSc2nnc(C)o2)cc1	?	-3.7	-0.2	3956
CN(C)CCNC(=S)Nc1cccc(Cl)c1	-1.5	-0.9	-1.1	23002*
Cc1ccc(S(=O)(=O)NCCN=C(CN2CCOCC2)NS(=O)(=O)c2ccc(C)cc2)cc1	0.1	-1.1	0.6	8760
COc1cc(C(=S)N2CCCC2)ccc1O	1.6	-0.5	1.9	20063*
